# “And” between values parts separate entries of the source, which are not always exact repeats. Equal values may be shown once. This is part of a sample that, as a whole, favours compounds with a hit. Of some 83,000 tested, about 20% had one in any assay.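 Cell lines were cultured in 96-well plates, exposed to a single compound concentration, and assessed for percent growth 48 hours later.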 The source made the active and inactive calls. Rule for the calls: active = growth percent below 10; inactive = the rest.
# Experiments:
# Assay in all cases: NCI-60 one-dose screen, 48 h (100 = growth as untreated, 0 = no growth, -100 = all killed)
# MOLT-4 leukemia = details: 10 µM
# SR leukemia = details: 10 µM
# RPMI-8226 leukemia = details: 10 µM
# OVCAR-8 ovarian = details: 10 µM
# OVCAR-4 ovarian = details: 10 µM
# SK-OV-3 ovarian = details: 10 µM
# OVCAR-3 ovarian = details: 10 µM
# HS 578T breast = details: 10 µM
# NCI/ADR-RES ovarian = details: 10 µM
# T-47D breast = details: 10 µM
# BT-549 breast = details: 10 µM
# MDA-MB-435 melanoma = details: 10 µM
# SW-620 colon = details: 10 µM
# MCF7 breast = details: 10 µM unless noted
# HCT-116 colon = details: 10 µM
# HCC-2998 colon = details: 10 µM
# KM12 colon = details: 10 µM
# IGROV1 ovarian = details: 10 µM
# OVCAR-5 ovarian = details: 10 µM
SMILES,growth (MOLT-4 leukemia),growth (SR leukemia),growth (RPMI-8226 leukemia),growth (OVCAR-8 ovarian),growth (OVCAR-4 ovarian),growth (SK-OV-3 ovarian),growth (OVCAR-3 ovarian),growth (HS 578T breast),growth (NCI/ADR-RES ovarian),growth (T-47D breast),growth (BT-549 breast),growth (MDA-MB-435 melanoma),growth (SW-620 colon),growth (MCF7 breast),growth (HCT-116 colon),growth (HCC-2998 colon),growth (KM12 colon),growth (IGROV1 ovarian),growth (OVCAR-5 ovarian)
O=C(CBr)Nc1ccc(Cl)cc1,20.7% (inactive),-28.8% (active),73.4% (inactive),96.6% (inactive),89.2% (inactive),108% (inactive),68.9% (inactive),115% (inactive),94.5% (inactive),67.8% (inactive),116% (inactive),87% (inactive),9.26% (active),45% (inactive),54.4% (inactive),112% (inactive),102% (inactive),–,–
N#CCc1ccccc1,97.9% (inactive),104% (inactive),101% (inactive),105% (inactive),–,98.4% (inactive),111% (inactive),106% (inactive),103% (inactive),103% (inactive),91.7% (inactive),110% (inactive),100% (inactive),97.7% (inactive),102% (inactive),106% (inactive),111% (inactive),–,–
COc1cc(/C=C(/C)[N+](=O)[O-])ccc1O,-3.07% (active) and 1.18% (active),-14.7% (active) and -4.36% (active),-21.5% (active),37.5% (inactive) and 27.1% (inactive),–,92.5% (inactive) and 90.2% (inactive),-76.2% (active) and -89.3% (active),48.5% (inactive) and -8.96% (active),62.4% (inactive) and -17.5% (active),-22.6% (active) and -40.3% (active),79.5% (inactive) and 95.1% (inactive),6.19% (active),-68% (active) and -56.1% (active),9.25% (active) and 1.76% (active),-56% (active) and -35.4% (active),30.3% (inactive) and 87.3% (inactive),59.9% (inactive) and 41.9% (inactive),26.4% (inactive) and 21.3% (inactive),–
COc1cc([N+](=O)[O-])c2ncccc2c1[N+](=O)[O-],26% (inactive),25.7% (inactive),45.8% (inactive),69.8% (inactive),47.5% (inactive),91.5% (inactive),58.1% (inactive),79.4% (inactive),81.7% (inactive),50.9% (inactive),98.2% (inactive),44.8% (inactive),-61.5% (active),23.3% (inactive),14.4% (inactive),102% (inactive),20.3% (inactive),–,–
C/C(=C\c1ccc(Cl)c(Cl)c1)[N+](=O)[O-],4.34% (active) and 79.2% (inactive),12.3% (inactive) and 88.6% (inactive),-10.7% (active) and 91.3% (inactive),11.9% (inactive) and 90.8% (inactive),-42.5% (active) and 114% (inactive),108% (inactive) and 96.6% (inactive),-97.7% (active) and 107% (inactive),82.8% (inactive) and 103% (inactive),30.8% (inactive) and 93.2% (inactive),-79.3% (active) and 57.7% (inactive),76.3% (inactive) and 103% (inactive),126% (inactive),-89.1% (active) and 98.6% (inactive),-85.1% (active) and 80.6% (inactive),-91.5% (active) and 88.2% (inactive),99.6% (inactive) and 100% (inactive),-35.5% (active) and 98.3% (inactive),–,–
COc1ccc(/C=C\[N+](=O)[O-])cc1OC,85.7% (inactive) and 65.5% (inactive),16.6% (inactive) and -16.1% (active),20.7% (inactive) and -31.7% (active),73.9% (inactive) and 75.7% (inactive),73.7% (inactive) and 80.5% (inactive),106% (inactive) and 95.9% (inactive),55.6% (inactive) and 37% (inactive),71.2% (inactive) and 94.4% (inactive),91.3% (inactive) and 86.9% (inactive),62.8% (inactive) and 42.3% (inactive),92% (inactive) and 70.3% (inactive),12.3% (inactive) and 31.1% (inactive),37.7% (inactive) and 55.6% (inactive),12.6% (inactive) and 16.4% (inactive),13.2% (inactive) and 0.137% (active),61% (inactive) and 54.3% (inactive),33.7% (inactive) and 57.2% (inactive),–,–
COc1cc2c(cc1OC)C13CCN4CC5=CCOC6CC(=O)N2C1C6C5CC43 (stereo unspecified),109% (inactive) and 86.6% (inactive),82% (inactive),56.5% (inactive),99.7% (inactive) and 113% (inactive),113% (inactive) and 102% (inactive),101% (inactive) and 114% (inactive),115% (inactive) and 107% (inactive),114% (inactive) and 96.4% (inactive),116% (inactive) and 66.9% (inactive),96.9% (inactive) and 109% (inactive),90.3% (inactive),112% (inactive) and 110% (inactive),115% (inactive) and 106% (inactive),94.8% (inactive) and 98.6% (inactive),99.4% (inactive) and 102% (inactive),-56.9% (active),101% (inactive) and 100% (inactive),–,–
O=[N+]([O-])/C=C/c1ccc(Cl)cc1[N+](=O)[O-],2.69% (active),4.94% (active),-11.3% (active),17.8% (inactive),–,99.2% (inactive),-31.5% (active),-6.61% (active),32.1% (inactive),-6.41% (active),–,76.8% (inactive),-90.2% (active),-69.2% (active),-100% (active),105% (inactive),29.1% (inactive),17.8% (inactive),–
[O-][n+]1ccccc1S,32.1% (inactive),7.55% (active),5.89% (active),17.2% (inactive),–,91.1% (inactive),16.9% (inactive),64% (inactive),37% (inactive),53.4% (inactive),93.5% (inactive),53.8% (inactive),42% (inactive),25.3% (inactive),-9.38% (active),76.7% (inactive),46.5% (inactive),6.4% (active),–
O=S(=O)(F)c1ccc(Cl)cc1,105% (inactive),107% (inactive),97.9% (inactive),102% (inactive),–,104% (inactive),108% (inactive),–,109% (inactive),105% (inactive),112% (inactive),108% (inactive),100% (inactive),102% (inactive),106% (inactive),83.2% (inactive),104% (inactive),–,113% (inactive)
COc1cc(/C=C/[N+](=O)[O-])cc(Br)c1OC,10% (inactive),-5.8% (active),-15.7% (active),31.2% (inactive),60.3% (inactive),94.7% (inactive),69.9% (inactive),–,60.2% (inactive),16.3% (inactive),8.15% (active),11% (inactive),–,8.38% (active),-91.7% (active),-90.9% (active),15.2% (inactive),–,–
COc1cc([C@@H]2c3cc4c(c(O)c3C[C@H]3COC(=O)[C@@H]32)OCO4)cc(OC)c1OC,-30.2% (active),-3.92% (active),-53.3% (active),16.4% (inactive),49.9% (inactive),-0.464% (active),-48.9% (active),-10.6% (active),-28.9% (active),60.8% (inactive),-12.9% (active),-19.6% (active),15.9% (inactive),8.86% (active),-38.4% (active),-54.8% (active),0.358% (active),-32.1% (active),–
COC12c3c(C)cc(O)c4c(=O)occ(c34)C(=O)C1C13COC(=O)c4c(O)cc(C)c(c41)C(=O)C2C3OC(C)=O (stereo unspecified),102% (inactive),92.4% (inactive),90.6% (inactive),105% (inactive),100% (inactive),93.4% (inactive),105% (inactive),112% (inactive),97.1% (inactive),94% (inactive),96.2% (inactive),173% (inactive),99.7% (inactive),89.5% (inactive),99.1% (inactive),97.3% (inactive),103% (inactive),–,–
CC(C)(C)OOC(=O)/C=C\C(=O)OOC(C)(C)C,107% (inactive),93.5% (inactive),112% (inactive),97.4% (inactive),104% (inactive),108% (inactive),113% (inactive),113% (inactive),109% (inactive),101% (inactive),104% (inactive),119% (inactive),98.7% (inactive),98.7% (inactive),106% (inactive),104% (inactive),94.6% (inactive),–,–
Cc1cc([N+](=O)[O-])c2ccccc2[n+]1[O-],-24.5% (active),-10.2% (active) and -21.8% (active),-23.6% (active) and -42.3% (active),9.55% (active) and -40.6% (active),84.1% (inactive) and 58.4% (inactive),7.72% (active) and 21.4% (inactive),-32.2% (active) and -41% (active),8.5% (active) and -14.4% (active),7.18% (active) and 0.529% (active),-6.69% (active) and -8.77% (active),-36.6% (active) and -19.4% (active),-53.1% (active) and -81.3% (active),-10.5% (active) and -30% (active),-11.2% (active) and 4.36% (active),-26.4% (active) and 0.608% (active),-67.8% (active) and -90.8% (active),-40.8% (active) and -59.2% (active),–,–
